HP1b binding inh: inhibitors of HP1-beta chromodomain binding to methylated histone tails. P83916. AlphaScreen HP1-beta / biotin-H3K9me3 peptide binding. Potency, µM (highest dose often 114 µM), hits mostly inhibitors. 390,000 tested, 0.56% active. AID 540317; note: nearly all actives have a fitted effect of over 70% in size
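HP1-beta protein (50 nM final) preincubated 30 min at room temperature with biotinylated H3(1-18)K9me3 peptide (50 nM) in PBS pH 7.4, 0.01% Tween-20, then compound added for 30 min. AlphaScreen streptavidin donor/nickel chelate acceptor beads (10 ug/mL final), 30 min dark, luminescence read.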
PLK1 PBD block: blocks phosphopeptide binding to human PLK1 polo-box domain; P53350; Plk1 PBD binding of FITC phosphopeptide, fluorescence polarization; Potency, µM, most hits filed as inhibitors; 360,000 tested, 2.8% active; AID 720504; note: series mostly up to about 57 µM; nearly all actives have a fitted effect of over 65% in size
BAZ2B inh: blocks human BAZ2B | Q9UIF8 | AlphaScreen BAZ2B-H3K14Ac peptide displacement | Potency, µM (series often up to 114 µM), actives largely listed as inhibitors | 360,000 tested, 4.4% active | AID 504333; note: nearly all actives have a fitted effect of over 60% in size
Target sequence (Q9UIF8 whole entry, looked up): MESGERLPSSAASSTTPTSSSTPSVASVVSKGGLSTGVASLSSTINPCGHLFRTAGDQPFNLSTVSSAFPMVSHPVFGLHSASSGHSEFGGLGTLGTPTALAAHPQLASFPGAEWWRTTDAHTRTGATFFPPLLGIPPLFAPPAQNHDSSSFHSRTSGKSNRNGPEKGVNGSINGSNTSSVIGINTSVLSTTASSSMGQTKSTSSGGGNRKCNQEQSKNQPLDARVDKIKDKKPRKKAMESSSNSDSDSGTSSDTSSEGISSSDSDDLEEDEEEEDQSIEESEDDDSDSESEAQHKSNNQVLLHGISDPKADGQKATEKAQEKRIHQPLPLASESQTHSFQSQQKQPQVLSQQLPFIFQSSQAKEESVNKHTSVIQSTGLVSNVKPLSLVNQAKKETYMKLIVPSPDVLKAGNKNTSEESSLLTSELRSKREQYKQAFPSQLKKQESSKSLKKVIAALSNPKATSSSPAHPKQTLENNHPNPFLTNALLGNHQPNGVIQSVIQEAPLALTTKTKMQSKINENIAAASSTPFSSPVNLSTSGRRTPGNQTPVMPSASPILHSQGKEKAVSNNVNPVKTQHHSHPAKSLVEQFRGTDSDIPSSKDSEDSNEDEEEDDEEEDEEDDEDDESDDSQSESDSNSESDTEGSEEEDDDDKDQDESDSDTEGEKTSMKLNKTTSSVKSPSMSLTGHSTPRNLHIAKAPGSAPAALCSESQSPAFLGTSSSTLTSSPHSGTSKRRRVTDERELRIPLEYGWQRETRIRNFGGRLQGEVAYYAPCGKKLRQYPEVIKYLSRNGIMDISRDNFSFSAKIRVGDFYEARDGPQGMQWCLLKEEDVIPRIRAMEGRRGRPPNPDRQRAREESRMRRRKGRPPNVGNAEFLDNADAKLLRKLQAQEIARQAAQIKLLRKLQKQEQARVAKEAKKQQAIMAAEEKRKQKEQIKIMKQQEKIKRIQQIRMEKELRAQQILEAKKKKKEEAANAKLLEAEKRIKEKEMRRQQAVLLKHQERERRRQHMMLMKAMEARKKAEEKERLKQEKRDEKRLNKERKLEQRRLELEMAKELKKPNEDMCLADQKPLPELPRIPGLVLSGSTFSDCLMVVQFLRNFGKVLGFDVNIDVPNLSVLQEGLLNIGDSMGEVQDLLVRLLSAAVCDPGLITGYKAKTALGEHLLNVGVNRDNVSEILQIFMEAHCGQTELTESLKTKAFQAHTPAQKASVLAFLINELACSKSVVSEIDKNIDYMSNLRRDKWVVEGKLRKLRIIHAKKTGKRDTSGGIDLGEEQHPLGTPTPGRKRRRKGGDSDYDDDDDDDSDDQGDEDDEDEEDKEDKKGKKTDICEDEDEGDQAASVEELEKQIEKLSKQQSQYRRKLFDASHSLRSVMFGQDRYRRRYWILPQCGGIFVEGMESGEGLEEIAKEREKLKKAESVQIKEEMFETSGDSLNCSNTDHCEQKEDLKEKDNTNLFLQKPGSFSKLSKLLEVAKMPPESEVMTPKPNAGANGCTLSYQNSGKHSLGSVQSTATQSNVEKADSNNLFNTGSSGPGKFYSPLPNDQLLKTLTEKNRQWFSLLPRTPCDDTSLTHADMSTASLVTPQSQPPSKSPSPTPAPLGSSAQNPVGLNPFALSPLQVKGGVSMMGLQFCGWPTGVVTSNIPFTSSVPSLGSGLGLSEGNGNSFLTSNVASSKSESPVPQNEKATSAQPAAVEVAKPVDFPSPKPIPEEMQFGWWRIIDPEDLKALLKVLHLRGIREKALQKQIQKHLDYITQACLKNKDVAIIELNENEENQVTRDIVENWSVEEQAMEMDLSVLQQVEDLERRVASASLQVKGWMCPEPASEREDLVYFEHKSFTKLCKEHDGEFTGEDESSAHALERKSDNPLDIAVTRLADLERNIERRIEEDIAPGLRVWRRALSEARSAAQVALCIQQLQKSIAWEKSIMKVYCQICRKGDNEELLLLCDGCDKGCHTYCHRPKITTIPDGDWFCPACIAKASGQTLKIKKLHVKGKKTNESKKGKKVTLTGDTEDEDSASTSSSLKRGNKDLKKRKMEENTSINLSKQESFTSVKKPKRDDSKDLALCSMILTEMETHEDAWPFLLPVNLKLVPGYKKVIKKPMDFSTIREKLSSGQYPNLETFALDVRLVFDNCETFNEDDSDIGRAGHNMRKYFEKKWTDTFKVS
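Complex of BAZ2B and biotin-H3K14Ac (50 nM apiece) forms over 30 min at RT, then faces library compounds up to 110 uM for another 30 min; AlphaScreen beads added, 20 min dark incubation, luminescence read.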
JMJD2A Tudor inh: blocks the human JMJD2A Tudor domain; AlphaScreen JMJD2A-Tudor / H3K4me3 peptide binding; Potency, µM (highest dose often 114 µM), most hits filed as inhibitors; 390,000 tested, 4.4% active; AID 504339; note: nearly all actives have a fitted effect of over 50% in size
VDR inh: blocks the human vitamin D receptor | P11473 | VDR-SRC2-3 peptide fluorescence polarization, 2 h | Potency, µM, most hits filed as inhibitors | 400,000 tested, 0.93% active
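The screen uses fluorescence polarization to detect compounds that interfere with recruitment of the SRC2-3 coactivator peptide to VDR; plates are read after 2 h at room temperature.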
L3MBTL1 inh: L3MBTL1 (human) inhibition | AlphaScreen L3MBTL1–H3K9me1 peptide binding | 230,000 tested, 0.66% active | Potency, µM (doses to about 57.1 µM), most hits filed as inhibitors | AID 485360 | Q9Y468; note: nearly all actives have a fitted effect of over 60% in size
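L3MBTL1 (50 nM) pre-complexed 30 min with biotinylated H3(1-15)K9me1 peptide (75 nM), then compounds added for 30 min at room temperature; AlphaScreen streptavidin donor/nickel chelate acceptor beads (10 ug/mL final) read after 30 min dark incubation.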
Of the large screens only hits and unclear results are named; the others gave an inactive call; ! = a repeat was not active. A selection: hits, their analogues and other compounds. The true share with any hit is near 6.9%. Calls come from the whole dose curve; as a rule, active = well fitted curve in the direction sought with a large enough effect; inconclusive = small, poorly fitted or top-dose-only effect, or another doubt; inactive = no such curve, though single readings can be large; an effect the other way counts as inactive or inconclusive.

CCn1c(-c2ccccc2SC)n[nH]c1=S	JMJD2A Tudor inh inconclusive
CCc1ccc(S(=O)(=O)c2nnn3c2nc(NCc2cccs2)c2sccc23)cc1	BAZ2B inh inconclusive (no result: PLK1 PBD block, L3MBTL1 inh)
NC(=S)N/N=C1/CCSc2ccc3ccccc3c21	HP1b binding inh inconclusive, PLK1 PBD block inconclusive, BAZ2B inh 50µM, L3MBTL1 inh inconclusive
O=C(Cc1cccs1)N1CCN(c2ccc([N+](=O)[O-])cc2)CC1	BAZ2B inh 56µM (no result: L3MBTL1 inh)
COc1cc(/C=C2\SC(=O)N(c3cccc(Cl)c3)C2=O)cc([N+](=O)[O-])c1O	HP1b binding inh inconclusive, PLK1 PBD block inconclusive, BAZ2B inh 8.9µM, JMJD2A Tudor inh 4µM
Cc1nc(-c2ccc(S(=O)(=O)Nc3cc(Cl)ccc3C)cc2)co1	none (no result: PLK1 PBD block, L3MBTL1 inh)
Cc1ccc(NC(=O)COc2cccc(/C=C3\SC(=S)N(CCC(=O)O)C3=O)c2)cc1Cl	PLK1 PBD block 19µM, BAZ2B inh 45µM, VDR inh inconclusive (no result: L3MBTL1 inh)
O=C(O)c1ccccc1NCc1cccnc1	none (no result: BAZ2B inh, L3MBTL1 inh)
O=C1C2C3C=CC(C3)C2C(=O)N1c1ncn[nH]1 (stereo not drawn)	HP1b binding inh inconclusive, BAZ2B inh inconclusive, JMJD2A Tudor inh 50µM
CC(=O)c1ccc(C(=O)N2CCc3c([nH]c4ccccc34)C2c2ccccn2)s1 (stereo not drawn)	BAZ2B inh 35µM, JMJD2A Tudor inh inconclusive, L3MBTL1 inh inconclusive
c1ccc(-n2cnc3ccccc32)cc1	none (no result: L3MBTL1 inh)
O=C(/C=C/[C@H]1O[C@@H](n2ccc(=O)[nH]c2=O)[C@H](O)[C@@H]1O)NC1CCN(Cc2ccccc2)C1 (stereo partly drawn)	none (no result: HP1b binding inh, BAZ2B inh, JMJD2A Tudor inh, VDR inh, L3MBTL1 inh)
Nc1[nH]n(-c2ccccc2)c(=O)c1N=Nc1ccc2c(c1)OCCO2	HP1b binding inh 45µM, BAZ2B inh 10µM, JMJD2A Tudor inh 20µM, L3MBTL1 inh inconclusive
O=C(COC(=O)c1ccc[nH]c1=O)NC1CCCc2ccccc21 (stereo not drawn)	JMJD2A Tudor inh inconclusive (no result: L3MBTL1 inh)
Cn1c(=O)c2c(nc(NCc3ccccc3)n2Cc2ccc(Cl)c(Cl)c2)n(C)c1=O	none (no result: PLK1 PBD block, L3MBTL1 inh)
COc1cccc(/C=C2\SC(=S)N(CCCC(=O)Nc3ccc(C(=O)O)cc3)C2=O)c1	BAZ2B inh inconclusive, JMJD2A Tudor inh inconclusive (no result: L3MBTL1 inh)
Cc1c2cnn(-c3ccccc3)c(=O)c2c(C)n1C(C)C(=O)Nc1ccccc1C(F)(F)F (stereo not drawn)	none (no result: PLK1 PBD block, L3MBTL1 inh)
CNc1ccc(Br)cc(C(=O)/C=C/c2cccc(OC)c2OC)c1=O	BAZ2B inh 40µM, L3MBTL1 inh inconclusive
CCc1ccc2nc(NC(=O)c3ccc(N4C(=O)CCC4=O)cc3)sc2c1	none (no result: L3MBTL1 inh)
C#CCOCCOCCOCCNc1nc(N2CCN(C(=O)C(Cc3cc4ccccc4[nH]3)n3cc(C(N)Cc4ccc(O)cc4)nn3)CC2)nc(N2CCN(C(=O)C(Cc3cc4ccccc4[nH]3)n3cc(C(N)Cc4ccc(O)cc4)nn3)CC2)n1 (stereo not drawn)	BAZ2B inh 11µM, JMJD2A Tudor inh 8.9µM, L3MBTL1 inh inconclusive
Cc1occc1C(=O)Nc1nn[nH]n1	BAZ2B inh inconclusive, JMJD2A Tudor inh 45µM (no result: L3MBTL1 inh)
CCN(CC)c1ccc(-c2sc(Nc3ccccc3)n[n+]2-c2ccc(F)cc2)cc1	BAZ2B inh 28µM, JMJD2A Tudor inh 56µM
Cc1nc(N)ncc1C(=O)Nc1ccccc1	none
CN(C)c1ccc(N=Nc2ccc(S(N)(=O)=O)cc2)cc1	BAZ2B inh inconclusive (no result: L3MBTL1 inh)
COc1cc(/C=N/NC(=O)c2nnn(-c3nonc3N)c2C(C)C)ccc1O	none (no result: L3MBTL1 inh)
CN(C)S(=O)(=O)c1ccc2c(c1)N(CC(=O)NCc1ccccc1)C(=O)C1CCCCN21 (stereo not drawn)	none (no result: PLK1 PBD block, L3MBTL1 inh)
CCc1ccc(OCCNc2cc(N3CCNC(C)C3)ccc2[N+](=O)[O-])cc1 (stereo not drawn)	HP1b binding inh inconclusive, BAZ2B inh 35µM, JMJD2A Tudor inh 40µM
COc1ccc(OC)c(C2C(C(C)=O)=C(O)C(=O)N2CCN2CCOCC2)c1 (stereo not drawn)	JMJD2A Tudor inh inconclusive
S=c1[nH]nc(-c2ccccn2)n1/N=C/c1cccc(Cl)c1	PLK1 PBD block inconclusive, BAZ2B inh 28.2µM, JMJD2A Tudor inh 20µM (no result: L3MBTL1 inh)
COc1cc(/C=C/C(=O)c2c(O)cc(C)oc2=O)cc(OC)c1O	BAZ2B inh inconclusive, VDR inh 22µM! (no result: L3MBTL1 inh)
COc1cc2c(cc1OC)C(O)C(O)(CO)C(C(=O)O)C2c1cc(OC)c(OC)c(OC)c1 (stereo not drawn)	none (no result: BAZ2B inh, L3MBTL1 inh)
Cc1ccccc1-c1ccccc1CN1[C@@H](C(C)C)COCCS1(=O)=O	none (no result: BAZ2B inh)
COc1cc(OC)cc(-c2nc3nc(C)c(CCC(=O)Nc4ccc(C)c(C)c4)c(C)n3n2)c1	none (no result: PLK1 PBD block, L3MBTL1 inh)
N#Cc1ccc(OCC(=O)Nc2nc(-c3ccncc3)cs2)cc1	none
CCCCNC(=O)c1nn2c(C(F)(F)F)cc(-c3ccc(OC)cc3)nc2c1Br	PLK1 PBD block 12µM, JMJD2A Tudor inh 35µM
c1cncc(Nc2nc(-c3cccnc3)cs2)c1	none

From PubChem
